The sample as a whole holds a higher share of hits than the screen did.
Pf Dd2 growth: Plasmodium falciparum Dd2 growth inhibition | P. falciparum Dd2 growth, SYBR Green, 72 h | 120,000 tested, 4.3% active | Potency, µM (top dose mostly 28.9 µM), without a hit: at the top dose activity, negative = inhibition, actives largely listed as inhibitors; active = well fitted inhibition curve with a large enough effect;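 also: plate controls were DMSO vehicle for no effect and reference drug for full effect; nearly all actives have a fitted effect of over 65% in size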
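Infected erythrocytes (Dd2, 0.3% parasitemia, 2.5% hematocrit final) are added to compound in RPMI-1640/Albumax II medium, grown 72 h at 37C in low oxygen, then lysed with saponin/Triton-X containing SYBR Green and read by fluorescence.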
Numbers without * were called inactive; i = inactive; [ ] = dose if it differs, or a comment. Potency is read from the fitted curve at half-maximal effect.

SMILES | Pf Dd2 growth
CN(C)c1ncnc2sc3c(c12)CCN(Cc1ccncc1)C3 | i
C=Cc1ccc(CSc2nc(-c3ccc(OC)cc3)nc3c2Cc2c(CO)cnc(C)c2O3)cc1 | 3.2µM*
O=C(CN1CCN(c2ccc(Cl)cc2)CC1)Nc1ccc(Cl)c(C(F)(F)F)c1 | 25%
CN1CCC(C(=O)N2Cc3ccccc3CC3(CCCCN3CC3CCNCC3)C2)CC1 (stereo not drawn) | 18%
COc1cc(C2c3c(-c4cc(C)ccc4O)n[nH]c3C(=O)N2Cc2ccco2)cc(OC)c1OC (stereo not drawn) | i
NC(=O)c1ccc(-c2nccc(N3CCC(O)CC3)n2)cc1Cl | -10%
COc1ccccc1NC(=O)Nc1ccc(-c2nnc3n2CCCC3)cc1 | 4µM*
O=C(Cc1ccc(F)cc1)N1CCC[C@H]1c1nc(-c2ccc(F)cc2)no1 | i
CC1CCC2(CC1)NC(=O)N(CC(=O)Nc1cccc(C(F)(F)F)c1)C2=O (stereo not drawn) | i
COc1ccccc1CNC(=O)CSc1ncc2c(n1)-c1ccc(Cl)cc1N(Cc1ccccc1)S2(=O)=O | 1%
COc1ccc(Nc2oc(-c3ccc(COc4ccccc4C)o3)nc2C#N)cc1 | 11µM*
COc1ccccc1CCNC(=O)C1CC(=O)N(c2n[nH]c3cccc(F)c23)C1 (stereo not drawn) | -23%
COc1ccccc1NC(=O)N1CCc2cc(OC)c(OC)cc2C1CNC(=O)CC(C)C (stereo not drawn) | i
O=C(NC1CCCCC1)O[C@@H]1CO[C@H]2[C@@H]1OC[C@@H]2n1nnnc1SCc1ccco1 | i
COc1ccc(Nc2n[nH]c(C(O)c3cccc(C(F)(F)F)c3)n2)cn1 (stereo not drawn) | 2%[44.1 µM]
CC1CCC2(CC1)NC(=O)N(CC(=O)NCCCc1ccccc1)C2=O (stereo not drawn) | 26%
COc1ccc(-c2cc(-c3cnn(C)c3)cn3cncc23)cn1 | 10µM*
COc1ccccc1C(=O)N1CCc2nc(C(C)C)nc(-c3ccc(Cl)cc3)c2CC1 | -28%
COc1ccc(C(=O)Nc2nc3n(n2)C(c2ccc(F)cc2)C=C(c2ccc(Cl)cc2)N3)cc1 (stereo not drawn) | 5µM*
CSCC(=O)N1C[C@@H](NC(=O)NC2CCCCC2)C[C@H]1C(=O)N(C)CC(N)=O | 21%[44.1 µM]
CC1(C)CNC(=O)c2nc(CCN3CCCc4ccccc43)[nH]c2C1 | -6%
Cc1ccccc1CC(=O)NC1CCN(c2cc(-c3ccccc3)[nH]n2)C1 (stereo not drawn) | -14%
CC(C)c1nc2c(c(-c3ccc(Cl)cc3)n1)CCN(Cc1cccc3ccccc13)CC2 | 11µM*
COc1cccc(CN2CCc3c(cc(C(=O)Nc4cccc(C)c4C)n3C)C2)c1 | 4.5µM*
COCCCNC(=O)N1CCCCCNC(=O)[C@@H]2CCCC[C@@H]21 | -11%
SMILES | Pf Dd2 growth
COC1CCC(C(=O)N2CC(CNc3ccccc3)C3(C2)CN(c2ccccc2)C3)CC1 (stereo not drawn) | -9%[44.1 µM]
CC(C)n1ccnc1C1CCCN(S(=O)(=O)c2ccccc2Cl)C1 (stereo not drawn) | i
Cc1ccc2nc(N3CCN(C(=O)C4CC4)CC3)sc2c1 | 33%
COc1ccccc1NC(=O)c1cc2c(C)nn(-c3ccccc3)c2s1 | -27%
COc1ccc(NC(=O)N2CCC3(CC2)CC(N(C(=O)NC(C)C)C2CC2)CCO3)cc1 (stereo not drawn) | i
Cc1ccccc1Cn1c(CN2CCCC(C)C2)nc2c1c(=O)n(C)c(=O)n2C (stereo not drawn) | 9%
COc1cc2c(cc1OC)C(CNC(=O)c1ccccc1)N(C(=O)Nc1cccc(F)c1)CC2 (stereo not drawn) | -11%
COc1ccc(Nc2nc3c(S(=O)(=O)c4ccc(C)cc4)nnn3c3ccsc23)cc1Cl | i
COc1cccc(CCC(=O)N2CCC(N3CC4CC(C3)[C@H]3CCCC(=O)N3C4)CC2)c1 (stereo partly drawn) | -11%
COc1ccc2cc3cc(C(=O)NCc4ccccc4OC)oc3nc2c1 | i
CS(=O)(=O)c1ccc(CN2C[C@H](O)C[C@H]2c2nc(-c3cccnc3)no2)cc1 | 4%[44.1 µM]
CC(C)(C)c1ccc(-c2noc(CNC(=O)CN3C(=O)CNC3=O)n2)cc1 | -9%
Cc1cc2nc(-c3cc(NC(=O)c4cc5ccccc5o4)ccc3Cl)oc2cc1C | i
CS(=O)(=O)N1CCCCCCNC(=O)[C@@H]2CCC[C@@H]21 | 19%
Cc1ccc(C2=CC(c3c(F)cccc3Cl)n3ncnc3N2)cc1C (stereo not drawn) | 3%
Cc1nn(-c2ccccc2)c(C)c1[C@@H]1C=C[C@@H](NC(=O)CC(C)(C)CC(=O)O)C1 | -4%[44.1 µM]
CC(C)CC(=O)NCC(=O)N1CCCCCCNC(=O)CC1c1ccccc1 (stereo not drawn) | -21%
O=C(NCCc1ccccc1)N1CCC2(CC1)CC(N1CCOCC1)CCO2 (stereo not drawn) | -25%
CC(C)C[C@@H](NC(=O)[C@@]1(O)C[C@@H](O)[C@H](O)[C@@H](NC(=O)c2ccc(F)c(Cl)c2)C1)C(N)=O | -14%
CC1CCC2(CC1)OCC(C(=O)NCc1ccccc1)N2C(=O)c1ccc(Cl)c(Cl)c1 (stereo not drawn) | 8.9µM*
Cc1ccc(-c2noc([C@@H]3C[C@H](NC(=O)Nc4ccc(Cl)cc4)CN3C)n2)cc1 | -8%[44.1 µM]
O=C(NCc1ccc(F)cc1)[C@@H]1C[C@@H](c2ccc(F)cc2)N([S+](=O)([O-])c2cccnc2)C1 | i
CC(C)(C)c1coc([C@@H]2COCCN2Cc2ccc(C(=O)O)cc2)n1 | 1%[44.1 µM]
COc1cccc(CC2(CO)CCCN(c3ccc(-c4nccn4C)nn3)C2)c1 (stereo not drawn) | 8.9µM*
CC(C)(C)C(=O)N1CC[C@H]2CC(=O)N(C3CCCCC3)CC[C@H]2C1 | i
SMILES | Pf Dd2 growth
CCc1ccc(Oc2nc3c(C)cccn3c(=O)c2/C=C(\C#N)c2nc3ccccc3s2)cc1 | i
CC(C)(C)OC(=O)N1CCC(c2c(C(=O)N3CCN(C(=O)c4ccco4)CC3)cnn2-c2cccc(Cl)c2)CC1 | 10µM*
COc1ncccc1CNC[C@H]1Cn2c(-c3ccc(F)cc3)cnc2CO1 | 25µM*
CCCCOc1ccc(C(=O)N2CCN(CCc3ccccn3)CC2)cc1 | 48%
COCCCNc1ccc2nnc(-c3ccc(C)cn3)n2n1 | i
Cn1cc(S(=O)(=O)c2ccccc2)c(=O)c2cc(F)c(N3CCN(c4ccccc4)CC3)cc21 | 7.1µM*
O=C(c1nc(-c2ccccc2)c2ccccn12)N1CCN(c2ncccn2)CC1 | -6%
COc1ccc(NC(=O)C2CN(S(=O)(=O)c3cccnc3)CC23CCCCC3)cc1 (stereo not drawn) | -26%
Cc1ccc(S(=O)(=O)c2nnn3c2nc(N2CCC(C(N)=O)CC2)c2cc(Cl)ccc23)cc1C | -16%
CN1CCN(Cc2nc(C3(O)CCN(C4CCCC4)CC3)cs2)CC1 | 4%[44.1 µM]
Cc1ccc(Nc2c(-c3ccc(N4CCOCC4)cc3)nc3cccc(C)n23)cc1 | -18%
O=C(Nc1cccc(-n2cccn2)c1)C1CCCN(C(=O)N2CCOCC2)C1 (stereo not drawn) | -13%
COc1cccc(F)c1C(=O)N1C[C@@H](CN2CCOCC2)[C@@H](CO)C1 | -2%
COc1cccc(-c2cc3c(=O)n(CCNC(=O)Cc4c[nH]c5ccccc45)ccn3n2)c1 | i
